E-sel TNF inh: TNF alpha driven E-selectin expression inhibition. HUVEC TNFa-induced E-selectin immunofluorescence, high content. inhibition, % at 2 µM. 120,000 tested, 0.71% active. AID 1246;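 active means inhibition above the batch mean plus 3 SD, and confirmed as a hit on visual image review, cut at about 43% in these data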;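 further: 0% = TNF-stimulated DMSO wells and 100% = unstimulated control wells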
CYP2C9 inh: inhibitors of human CYP2C9; P11712; CYP2C9 Supersomes, luciferin-H conversion, luminescence; inhibition, % at 5 µM; 96,000 tested, 20% active; AID 777;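 active means blocking of liver enzyme CYP2C9 beyond about 50% at 5 µM, limit read from the data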
cytoskel mod: modifiers of cytoskeleton assembly; HUVEC TNFa F-actin phalloidin imaging, high content; inhibition, % at 2 µM; 91,000 tested, 0.18% active; AID 836;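 active means inhibition above the batch mean plus 3 SD and confirmed as a hit by visual image inspection, cut at about 30% in these data, passing the limit was not always enough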
CYP2C19 inh: blocks human cytochrome P450 2C19 | P33261 | CYP2C19 Supersomes, luciferin-H EGE luminescence, 30 min | inhibition, % at 5 µM | 96,000 tested, 21% active;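 active means CYP2C19 inhibition above a set limit at 5 µM in the primary screen, cut at about 50% in these data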;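 further: plate controls were negative control wells for no effect and 2.5 mM tranylcypromine positive control for full effect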
Target sequence (P33261 whole entry, looked up): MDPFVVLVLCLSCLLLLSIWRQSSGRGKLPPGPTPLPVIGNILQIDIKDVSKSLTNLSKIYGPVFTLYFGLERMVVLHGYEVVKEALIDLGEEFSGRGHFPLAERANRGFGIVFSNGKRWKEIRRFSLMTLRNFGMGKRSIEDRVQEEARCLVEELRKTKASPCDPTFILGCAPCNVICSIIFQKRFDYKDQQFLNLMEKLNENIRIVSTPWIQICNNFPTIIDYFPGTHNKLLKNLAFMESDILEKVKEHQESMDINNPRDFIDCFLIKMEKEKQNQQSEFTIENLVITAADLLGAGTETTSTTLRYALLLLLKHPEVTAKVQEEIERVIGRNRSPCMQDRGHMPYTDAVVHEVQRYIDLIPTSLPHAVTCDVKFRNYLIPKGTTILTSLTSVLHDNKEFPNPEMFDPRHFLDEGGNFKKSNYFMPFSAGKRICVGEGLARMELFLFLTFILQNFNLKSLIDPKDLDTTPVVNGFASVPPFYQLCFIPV
CYP2C9 act: activators of human CYP2C9 | P11712 | recombinant CYP2C9, luciferin-H conversion, luminescence; active compounds read high; factor 1 = untreated enzyme, 0 = blocked | activation factor at 5 µM | 96,000 tested, 1.4% active | AID 1024;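 active means activation factor of 2 or more for CYP2C9 at a 5 µM dose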;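 further: 0 = sulfaphenazole-blocked wells and 1 = vehicle-only wells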
CYP2C19 activ: increases human CYP2C19 enzyme activity; recombinant CYP2C19, luciferin-H EGE luminescence; active compounds read high; 0 = fully inhibited enzyme, 1 = untreated enzyme; activation factor at 5 µM; 96,000 tested, under 10 active; AID 1025;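 active means activation factor of at least 2 at 5 µM in the primary screen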;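 further: 0 = wells with 2.5 mM tranylcypromine and 1 = vehicle-only wells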
The depositor's hits bear a star; / = no result given. An excerpt weighted towards active compounds, which were near 22% of everything screened.

SMILES	E-sel TNF inh	CYP2C9 inh	cytoskel mod	CYP2C19 inh	CYP2C9 act	CYP2C19 activ
COc1ccc(NC(=O)c2cc3c(Cl)nc4ccccc4c3s2)c(OC)c1	63*	/	/	/	/	/
COc1ccc(C2CC(C)=NN2C=O)cc1OC (stereo not given)	3	4	6	26	1	0.7
OC(COc1ccc(Cl)c2ccccc12)CN1CCN(c2ccccn2)CC1 (stereo not given)	-15	59*	/	92*	0.4	0.1
COCCn1nnnc1C(c1cccs1)N1CCN(c2cc(C)ccc2C)CC1 (stereo not given)	-29	62*	3	38	0.4	0.6
O=C(Nc1ccccc1)c1ccccc1CC[N+](=O)[O-]	-9	-2	-20	7	1	0.9
CCN(Cc1ccccc1)C(=O)CSc1nc(C)cc(C)c1C#N	/	-60	1	62*	1.6	0.4
CCOC(=O)c1cc2c(nc1N)CC(C)(C)OC2	6	/	7	/	/	/
CN1CCN(C(=O)c2ccccc2-c2nc(-c3ccc(Cl)cc3)no2)CC1	-14	56*	-6	27	0.4	0.7
CCCOC(=O)c1ccc(NC(=O)/C=C/c2cccs2)cc1	-21	/	/	/	/	/
Cc1ccc(NC(=O)C2CCCN2S(=O)(=O)c2cccc3cccnc23)cc1F (stereo not given)	/	94*	4	23	0.1	0.8
N#Cc1ccsc1NC(=O)CN1CCN(S(=O)(=O)c2ccc3ccccc3c2)CC1	6	/	/	/	/	/
COc1cc2c(cc1OC)CN(Cc1ccc(OC)c(C)c1OC)CC2	-61	-10	/	64*	1.1	0.4
Clc1ccccc1CSc1nnc(Cn2cnc3ccccc32)n1-c1ccccc1	10	2	4	61*	1	0.4
O=C(CCC1CCCN(C(=O)C2=CCCC2)C1)N1CCN(c2ccccn2)CC1 (stereo not given)	-5	/	/	/	/	/
Cc1ccc(-n2nnnc2SCC(=O)Nc2ccccc2-c2ccccc2)cc1C	5	/	/	/	/	/
Cc1csc(NC(=O)CCc2nc3ccccc3s2)n1	20	-77	-27	83*	1.8	0.2
Cc1ccc(N(CC(=O)Nc2ccc(S(=O)(=O)N3CCOCC3)cc2)S(C)(=O)=O)cc1C	9	98*	-24	77*	0	0.2
C=CCNC(=O)c1ccccc1S(=O)c1ccccc1C#N (stereo not given)	-8	-15	-17	-13	1.2	1.1
CCC(=O)n1nc(-c2ccccc2)nc1SCC(=O)Nc1ccc(C)cc1	-12	22	-16	-2	0.8	1
CCc1ccccc1NC(=O)N[C@H](C(=O)O)C(C)C	6	-8	-5	-2	1.1	1
O=C(Nn1cnnc1)c1cc(-c2ccccn2)nc2ccccc12	-8	38	/	2	0.6	1
O=C1c2ccccc2NC(c2ccccc2)N1Cc1ccco1 (stereo not given)	-33	60*	/	34	0.4	0.7
OCc1csc(=Nc2ccccc2)n1-c1ccccc1	/	-2	4	88*	1	0.1
O=C(Nc1ccc(N2CCN(C(=O)c3ccc(Cl)cc3)CC2)cc1)c1cccnc1	-6	10	6	17	0.9	0.8
O=C(NCCOc1cccc(Cl)c1Cl)c1cc(-n2cnnc2)ccc1Cl	-40	54*	-8	70*	0.5	0.3
SMILES	E-sel TNF inh	CYP2C9 inh	cytoskel mod	CYP2C19 inh	CYP2C9 act	CYP2C19 activ
N#C/C(=C\c1ccc(OCc2ccc(C(=O)O)cc2)cc1)C(=O)N1CCOCC1	2	/	/	/	/	/
Cc1c(Cl)cccc1NC(=O)CNc1cccc(S(=O)(=O)N(C)C)c1	22	/	/	/	/	/
Cc1ccc(C(=O)C(C)OC(=O)c2n[nH]c(=O)c3ccccc23)cc1 (stereo not given)	-62	84*	-3	68*	0.2	0.3
CCn1c2ccccc2c2cc(C3C(C#N)=C(N)OC4=C3C(=O)CC(C)(C)C4)ccc21 (stereo not given)	/	57*	/	2	0.4	1
CCOC(=O)c1sc(N)c(C#N)c1CSc1nnc(C2CCCCC2)n1N	-6	78*	-9	44	0.2	0.6
OC(COCc1cccs1)CN1CCN(c2ccccn2)CC1 (stereo not given)	/	-10	9	0	1.1	1
CC1Cc2ccccc2N1C(=O)c1cnsn1 (stereo not given)	9	-7	6	18	1.1	0.8
N#Cc1c(NC(=O)CCn2cnc3ccccc3c2=O)oc(-c2ccccc2)c1-c1ccccc1	-21	96*	-25	81*	0	0.2
CC(C)(C)n1nnnc1C(c1ccccc1)N1CCc2ccccc2C1 (stereo not given)	-6	36	17	54*	0.6	0.5
O=C(CCN1CCc2ccccc21)c1ccc2c(c1)OCCO2	10	8	-12	84*	0.9	0.2
NS(=O)(=O)c1cccc(NC(=O)CCS(=O)(=O)c2ccc(Cl)cc2)c1	-7	/	/	/	/	/
CN(C(=O)CSc1ncnc2sc(-c3ccccc3)cc12)C1CCS(=O)(=O)C1 (stereo not given)	-14	/	/	/	/	/
O=C(Nc1ccccc1Cl)c1cccs1	30	-10	-3	-10	1.1	1.1
COCC(=O)Nc1ccc2c(c1)OCO2	-29	/	/	/	/	/
Cc1cc(C)c2cc(C#N)c(N3CCCC3)nc2c1	/	1	-20	18	1	0.8
COc1ccc(NC(=S)NC(NC(=O)c2cccc3ccccc23)C(Cl)(Cl)Cl)c([N+](=O)[O-])c1 (stereo not given)	59	83*	13	19	0.2	0.8
COc1ccccc1NC(=O)c1ccc(-c2ccc(Br)cc2)o1	6	-78	/	6	1.8	0.9
COc1ccccc1NC(=O)CN1C(=O)C2(OCCCO2)c2ccccc21	-9	70*	/	80*	0.3	0.2
O=c1ccc2cc(S(=O)(=O)Nc3ccc(F)cc3)ccc2o1	30	46	6	98*	0.5	0
OC1(c2ccccc2F)CCN(Cc2nnc(-c3ccccc3)o2)CC1	-5	37	-27	16	0.6	0.8
CCOC(=O)Cn1c(S(=O)(=O)Cc2ccc(F)cc2)nc(-c2ccccc2)c1-c1ccccc1	-10	44	-3	52*	0.6	0.5
CC1(C)Cc2c(C#N)c(OCC(=O)c3ccc(Cl)cc3)nc(-c3ccco3)c2CO1	-13	18	-4	59*	0.8	0.4
CCOC(=O)c1ccc(NS(=O)(=O)c2ccc(Cl)nc2)cc1	-14	/	/	/	/	/
FC(F)(F)c1cccc(N2CCN(c3ccc4nnc(-c5ccccc5)n4n3)CC2)c1	-24	2	-2	-14	1	1.1
CCCSc1nnc(-c2c[nH]c3ccccc23)n1C	/	8	/	76*	0.9	0.2
O=C(Nc1ccccc1)c1cc(-n2cnnc2)ccc1Cl	-17	12	-6	0	0.9	1
O=C(O)c1cccn2c(=O)c3ccccc3nc12	10	5	/	-6	0.9	1.1
COC(=O)c1ccccc1NC(=O)c1ccco1	-8	-22	0	15	1.2	0.9
CCn1c(C)nc2cc(S(=O)(=O)C(F)(F)C(F)C(F)(F)F)ccc21 (stereo not given)	14	0	/	16	1	0.8
COc1ccc(C(=O)NNC(=O)c2ccc(S(=O)(=O)N3CCOCC3)cc2)cc1	-2	/	/	/	/	/

High-throughput results: PubChem, several laboratories
